Test results: PubChem BioAssay AID1159580 (chemical genetic matrix, 2015)
Hit rate of the full screen: of about 5,500 compounds, about 2,000 (36%) were called active. Inconclusive results (about 18%) are left out. Cut-off read from the data, not from the text of the source: active = normalized growth mostly below about 0.91 (no sharp cut-off); inconclusive = no clear call, values can overlap the other calls; inactive = mostly above about 0.92. The list shows a part of the results.

Assay: chemical genetic growth profiling, strain panel (AID 1159580);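 note: tested at 20 µM; growth read once vehicle control cultures reached saturation at 30 °C; 1 = growth at the plate median or of vehicle wells; lower values mean less growth of the strain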
Conditions: growth OD

Measured: normalized growth

COc1ccc(CCC(=O)c2c(O)cc(O[C@@H]3O[C@H](CO)C(O)[C@H](O)C3O[C@@H]3O[C@@H](C)[C@H](O)[C@@H](O)[C@H]3O)cc2O)cc1O (some centres not stated)
inactive: S. cerevisiae deletion strains, locus YJR075W, strain HOC1, stronger effect = lower value 0.996 | S. cerevisiae deletion strains, locus YKL009W, strain mrt4, stronger effect = lower value 1 | S. cerevisiae deletion strains, locus YKL068W, stronger effect = lower value 0.972 | S. cerevisiae deletion strains, locus YKL085W, strain MDH1 (second series), stronger effect = lower value 0.982 | S. cerevisiae deletion strains, locus YKL085W, strain MDH1, stronger effect = lower value 0.982 | S. cerevisiae deletion strains, locus YKL160W, strain elf1, stronger effect = lower value 1 | S. cerevisiae deletion strains, locus YKL190W, strain CNB1, stronger effect = lower value 0.999 | S. cerevisiae deletion strains, locus YKR001C, strain vps1, stronger effect = lower value 0.989 | S. cerevisiae deletion strains, locus YKR026C, strain gcn3, stronger effect = lower value 1.02 | S. cerevisiae deletion strains, locus YKR091W, strain srl3, stronger effect = lower value 1.01 | S. cerevisiae deletion strains, locus YLL001W, strain dnm1, stronger effect = lower value 1 | S. cerevisiae deletion strains, locus YLL026W, stronger effect = lower value 1.02 | S. cerevisiae deletion strains, locus YLL041C, strain sdh2, stronger effect = lower value 1.02 | S. cerevisiae deletion strains, locus YLR027C, strain aat2, stronger effect = lower value 1 | S. cerevisiae deletion strains, locus YLR039C, strain RIC1, stronger effect = lower value 0.982 | S. cerevisiae deletion strains, locus YLR058C, strain SHM2, stronger effect = lower value 1 | S. cerevisiae deletion strains, locus YLR102C, strain apc9, stronger effect = lower value 0.973 | S. cerevisiae deletion strains, locus YLR113W, strain HOG1, stronger effect = lower value 0.98 | S. cerevisiae deletion strains, locus YLR221C, strain rsa3, stronger effect = lower value 1.04 | S. cerevisiae deletion strains, locus YLR258W, strain gsy2, stronger effect = lower value 1.04 | S. cerevisiae deletion strains, locus YLR262C, strain YPT6 (second series), stronger effect = lower value 1.05 | S. cerevisiae deletion strains, locus YLR262C, strain YPT6, stronger effect = lower value 0.97 | S. cerevisiae deletion strains, locus YLR268W, strain sec22, stronger effect = lower value 0.95 | S. cerevisiae deletion strains, locus YLR320W, strain mms22, stronger effect = lower value 1.06 | S. cerevisiae deletion strains, locus YLR330W, strain CHS5, stronger effect = lower value 0.993 | S. cerevisiae deletion strains, locus YLR342W, strain FKS1 (second series), stronger effect = lower value 1.06 | S. cerevisiae deletion strains, locus YLR342W, strain FKS1, stronger effect = lower value 1.02 | S. cerevisiae deletion strains, locus YLR357W, strain rsc2, stronger effect = lower value 1.01 | S. cerevisiae deletion strains, locus YLR370C, strain arc18, stronger effect = lower value 1.01 | S. cerevisiae deletion strains, locus YLR371W, strain rom2, stronger effect = lower value 0.983 | S. cerevisiae deletion strains, locus YLR384C, strain iki3, stronger effect = lower value 1.04 | S. cerevisiae deletion strains, locus YLR418C, strain cdc73, stronger effect = lower value 0.985 | S. cerevisiae deletion strains, locus YML016C, strain PPZ1, stronger effect = lower value 1.01 | S. cerevisiae deletion strains, locus YML032C, strain rad52, stronger effect = lower value 0.966 | S. cerevisiae deletion strains, locus YML120C, strain ndi1, stronger effect = lower value 1.01 | S. cerevisiae deletion strains, locus YML124C, strain tub3, stronger effect = lower value 0.984 | S. cerevisiae deletion strains, locus YMR058W, strain fet3, stronger effect = lower value 1.03 | S. cerevisiae deletion strains, locus YMR078C, strain ctf18, stronger effect = lower value 0.989 | S. cerevisiae deletion strains, locus YMR125W, strain sto1, stronger effect = lower value 1.01 | S. cerevisiae deletion strains, locus YMR129W, stronger effect = lower value 1.02 | S. cerevisiae deletion strains, locus YMR205C, strain PFK2, stronger effect = lower value 1.02 | S. cerevisiae deletion strains, locus YMR223W, strain ubp8, stronger effect = lower value 1.01 | S. cerevisiae deletion strains, locus YMR231W, strain pep5, stronger effect = lower value 0.995 | S. cerevisiae deletion strains, locus YMR263W, strain SAP30, stronger effect = lower value 0.989 | S. cerevisiae deletion strains, locus YMR307W, strain GAS1, stronger effect = lower value 1.04 | S. cerevisiae deletion strains, locus YNL067W, strain RPL9B, stronger effect = lower value 0.989 | S. cerevisiae deletion strains, locus YNL071W, strain lat1, stronger effect = lower value 1.01 | S. cerevisiae deletion strains, locus YNL128W, strain TEP1, stronger effect = lower value 0.989 | S. cerevisiae deletion strains, locus YNL153C, strain GIM3, stronger effect = lower value 0.988 | S. cerevisiae deletion strains, locus YNL183C, strain NPR1, stronger effect = lower value 0.899 | S. cerevisiae deletion strains, locus YNL209W, strain ssb2, stronger effect = lower value 1.01 | S. cerevisiae deletion strains, locus YNL233W, strain BNI4, stronger effect = lower value 0.994 | S. cerevisiae deletion strains, locus YNL248C, strain rpa49, stronger effect = lower value 1.04 | S. cerevisiae deletion strains, locus YNL250W, strain rad50, stronger effect = lower value 0.979 | S. cerevisiae deletion strains, locus YNL271C, strain bni1, stronger effect = lower value 0.981 | S. cerevisiae deletion strains, locus YNL298W, strain CLA4, stronger effect = lower value 0.984 | S. cerevisiae deletion strains, locus YNL307C, strain MCK1, stronger effect = lower value 0.993 | S. cerevisiae deletion strains, locus YNL322C, strain KRE1 (second series), stronger effect = lower value 1.01 | S. cerevisiae deletion strains, locus YNL322C, strain KRE1, stronger effect = lower value 0.993 | S. cerevisiae deletion strains, locus YNR049C, strain mso1, stronger effect = lower value 1.02 | S. cerevisiae deletion strains, locus YNR052C, strain pop2, stronger effect = lower value 0.993 | S. cerevisiae deletion strains, locus YOL006C, strain TOP1, stronger effect = lower value 0.929 | S. cerevisiae deletion strains, locus YOL012C, strain htz1 1.02 | S. cerevisiae deletion strains, locus YOL147C, strain pex11, stronger effect = lower value 0.989 | S. cerevisiae deletion strains, locus YOR001W, strain rrp6, stronger effect = lower value 1.05 | S. cerevisiae deletion strains, locus YOR061W, strain CKA2, stronger effect = lower value 0.999 | S. cerevisiae deletion strains, locus YOR069W, strain VPS5, stronger effect = lower value 1 | S. cerevisiae deletion strains, locus YOR070C, strain gyp1, stronger effect = lower value 1 | S. cerevisiae deletion strains, locus YOR080W, strain dia2, stronger effect = lower value 1.03 | S. cerevisiae deletion strains, locus YOR083W, strain WHI5, stronger effect = lower value 1 | S. cerevisiae deletion strains, locus YOR106W, strain vam3, stronger effect = lower value 0.992 | S. cerevisiae deletion strains, locus YOR136W, strain idh2, stronger effect = lower value 0.99 | S. cerevisiae deletion strains, locus YOR144C, strain elg1, stronger effect = lower value 0.977 | S. cerevisiae deletion strains, locus YOR184W, strain ser1, stronger effect = lower value 0.985 | S. cerevisiae deletion strains, locus YOR231W, strain MKK1, stronger effect = lower value 0.97 | S. cerevisiae deletion strains, locus YOR265W, strain rbl2, stronger effect = lower value 1.02 | S. cerevisiae deletion strains, locus YOR270C, strain vph1, stronger effect = lower value 1.07 | S. cerevisiae deletion strains, locus YOR290C, strain snf2, stronger effect = lower value 0.965 | S. cerevisiae deletion strains, locus YOR316C, strain cot1, stronger effect = lower value 0.967 | S. cerevisiae deletion strains, locus YPL051W, strain arl3, stronger effect = lower value 1.02 | S. cerevisiae deletion strains, locus YPL055C, strain LGE1, stronger effect = lower value 0.982 | S. cerevisiae deletion strains, locus YPL078C, strain atp4, stronger effect = lower value 0.989 | S. cerevisiae deletion strains, locus YPL106C, strain sse1, stronger effect = lower value 1.02 | S. cerevisiae deletion strains, locus YPL240C, strain hsp82, stronger effect = lower value 1.02 | S. cerevisiae deletion strains, locus YPL241C, strain CIN2, stronger effect = lower value 0.993 | S. cerevisiae deletion strains, locus YPL256C, strain CLN2, stronger effect = lower value 0.962 | S. cerevisiae deletion strains, locus YPR119W, strain clb2, stronger effect = lower value 0.975 | S. cerevisiae deletion strains, locus YPR141C, strain kar3, stronger effect = lower value 0.986 | S. cerevisiae deletion strains, locus YPR163C, strain tif3, stronger effect = lower value 0.985 | S. cerevisiae deletion strains, locus YPR167C, strain met16, stronger effect = lower value 0.97 | S. cerevisiae deletion strains, strain wtn01, stronger effect = lower value 1 | S. cerevisiae strains, strain wild type, stronger effect = lower value 0.995
